Data: PubChem BioAssay (NCI)
The panel holds about 79,000 compounds, 15% with a hit somewhere; the sample as a whole holds those more often. Rule as the data show it: active = growth inhibition above about 70%; inactive = the rest.

Tests used:
[1] = NCI Yeast Anticancer Drug Screen. Data for the rad50 strain (AID 155);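 also: 0% = growth of vehicle-only cultures of the same strain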; conditions: S. cerevisiae rad50 strain growth inhibition; at 50.0 µM; stronger effect = higher value
Procedure, shortened: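 Growth of the mutant yeast was measured after compound exposure and referenced to vehicle-treated cultures.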

[2] = NCI Yeast Anticancer Drug Screen. Data for the mec2-1 strain (AID 157); conditions: S. cerevisiae mec2-1 strain, at 50.0 µM, stronger effect = higher value
Procedure, shortened: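 Using mec2-1 yeast: add compound, measure growth, express inhibition versus vehicle-treated cultures.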

[3] = NCI Yeast Anticancer Drug Screen. Data for the sgs1 mgt1 strain (AID 161);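 also: 0% = growth of cultures given vehicle only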; conditions: S. cerevisiae sgs1 mgt1 strain, at 50.0 µM, stronger effect = higher value
Procedure, shortened: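 Compounds are added to genetically altered yeast, and growth is compared with cultures given vehicle alone to give percent inhibition.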

[4] = NCI Yeast Anticancer Drug Screen. Data for the cln2 rad14 strain (AID 165);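 also: 0% = growth equal to vehicle treated cultures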; conditions: S. cerevisiae cln2 rad14 strain, at 50.0 µM, stronger effect = higher value
Procedure, shortened: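 Yeast strain cln2 rad14, bearing defects in cell cycle control and DNA repair, serves as the test system; values reflect growth inhibition compared with vehicle.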

[5] = NCI Yeast Anticancer Drug Screen. Data for the bub3 strain (AID 167); conditions: S. cerevisiae bub3 mutant strain, at 50.0 µM, stronger effect = higher value
Procedure, shortened: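 Whole-cell yeast assay. The mutant strain was incubated with compounds, and growth inhibition was determined by comparison with vehicle-treated cells.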

[6] = NCI Yeast Anticancer Drug Screen. Data for the mlh1 rad18 strain (AID 175); conditions: S. cerevisiae mlh1 rad18 strain growth inhibition; at 50.0 µM; stronger effect = higher value
Procedure, shortened: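 Steps: expose repair-defective yeast to compound; measure growth; express inhibition against vehicle-treated controls.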

Measured: growth inhibition

O=Cc1cc(O)ccc1[N+](=O)[O-]
inactive: [1] 11.4% | [2] -19.2% | [3] -9.55% | [4] 13.3% | [5] -13.4% | [6] 16.1%

COc1ccc2cc1Oc1ccc(cc1)CC1c3c(cc(OC)c4c3Oc3cc5c(cc3O4)CCNC5C2)CCN1C (stereo unspecified)
inactive: [1] -15.9% | [2] -31.6% | [3] -12.2% | [4] -1.1% | [5] -38.8% | [6] -25.1%

COC1OC2COC(c3ccccc3)OC2C(OC)C1OC(=O)c1ccccc1 (stereo unspecified)
inactive: [1] -3.05% | [2] 0.85% | [3] -14.1% | [4] -37.6% | [5] -2.05% | [6] 7.55%

OCC1(OC2OC(CF)C(O)C(O)C2O)OC(CF)C(O)C1O (stereo unspecified)
inactive: [1] -1.1% | [2] 0.75% | [3] -5.65% | [4] -23.5% | [5] 3.3% | [6] 3.85%

O=C1CC(c2ccc(Cl)cc2)NC(c2ccc(Cl)cc2)C1 (stereo unspecified)
inactive: [1] 13.6% | [2] 2.35% | [3] 8.55% | [4] 11.2% | [5] 6.4% | [6] 14.8%

CCOC(=O)CSc1nc(-c2ccc(Cl)cc2)c(C#N)c(=O)[nH]1
inactive: [1] 5.9% | [2] -0.45% | [3] 2% | [4] 27.1% | [5] 8.85% | [6] -79%

CCCNc1ccc2c(c1)C(=O)c1ccccc1-2
inactive: [1] -3.5% | [2] -1.1% | [3] -0.15% | [4] -6.2% | [5] -0.65% | [6] -1.8%

OC12c3ccccc3C1(N1CCOCC1)CCCCC21OCCCO1 (stereo unspecified)
inactive: [1] 12.7% | [2] -11.2% | [3] -17.6% | [4] 10.1% | [5] -23.5% | [6] -5.15%

COc1cccc2c1[C@@]1(C)C3C(=O)OC(C)(c4ccccc43)[C@@]1(C)C2=O (stereo partly specified)
inactive: [1] 39.4% | [2] 20.7% | [3] -7.45% | [4] 23.1% | [5] -4.1% | [6] 9.35%

O=S(=O)(O)c1ccc(OCCCCCCCCCCOc2ccc(S(=O)(=O)O)cc2)cc1
inactive: [1] -14.6% | [2] 9.15% | [3] -9.6% | [4] 0.7% | [5] -5.35% | [6] -8.1%

Cc1nc2ccc(Cl)cc2c(=O)[nH]1
inactive: [1] -6.35% | [2] -6.45% | [3] -8.65% | [4] -57.2% | [5] -16.2% | [6] 0.9%

CCCCCCCCCCCCCCCCSC1=C(Cl)C(=O)C(OC)=C(OC)C1=O
inactive: [1] 25.6% | [2] -4.7% | [3] 21.1% | [4] -26% | [5] 0.25% | [6] 9.4%

CCOc1ccc2cc3c(nc2n1)[nH]c1ccccc13
inactive: [1] -27.4% | [2] 4.15% | [3] -0.3% | [4] -16.1% | [5] 8.25% | [6] 11.1%

O=[N+]([O-])c1ccc(OCc2ccccc2)c(Cl)c1
inactive: [1] -4.2% | [2] 17.1% | [3] 25.9% | [4] -13.8% | [5] 46.3% | [6] 30.4%

COc1ccc(C2N3CCCCC3[C@@H]3c4[nH]c5ccccc5c4CCN23)c(OC)c1 (stereo partly specified)
inactive: [1] -30.2% | [2] -24.4% | [3] -26.6% | [4] 6.1% | [5] -5.3% | [6] -9.65%

CCOC(=O)c1cc2nc3ccccn3c(=O)c2cc1N
inactive: [1] -1.15% | [2] -17.5% | [3] 0.85% | [4] -36.3% | [5] -9.3% | [6] -8.45%

O=c1c2cnc3c4cccnc4ccc3c2[nH]n1-c1ccccc1
inactive: [1] -22.6% | [2] 8.15% | [3] 14.2% | [4] -15.4% | [5] -9.85% | [6] -2.8%

COC(=O)C1(CC(=O)c2ccccc2)NC(=S)NC(=O)C1C#N (stereo unspecified)
inactive: [1] 1.85% | [2] -13.9% | [3] -24.4% | [4] -15.8% | [5] -33.5% | [6] -3.35%

NC(=O)CNC(=O)[C@@H]1C[C@@H](OCCC(=O)O)CN1C(=O)OCc1ccccc1
inactive: [1] -32.2% | [2] -8.75% | [3] -24.5% | [4] 4.1% | [5] 14.5% | [6] 4.95%

O=c1[nH]cc(F)c(=S)[nH]1
inactive: [1] -9.85% | [2] -16.5% | [3] -5.9% | [4] -16.4% | [5] 6.2% | [6] -23.9%

Cc1ccc(C)c(NC(=O)C(=O)C2C(=O)N(c3ccccc3)N=C2N)c1 (stereo unspecified)
inactive: [1] -38.5% | [2] -29.4% | [3] -1.25% | [4] 1.9% | [5] -26.4% | [6] -14%

O=c1c(-c2ccccc2)c2oc(c1-c1ccccc1)CS(=O)(=O)CCC2
inactive: [1] 21.9% | [2] 20.2% | [3] 16% | [4] 12.3% | [5] 8.15% | [6] -2.35%

CN1CC(O)C(C(=O)NC23CC4CC(CC(C4)C2)C3)C1 (stereo unspecified)
inactive: [1] 30.8% | [2] 4.15% | [3] 11.8% | [4] 14.1% | [5] 10.4% | [6] 30.2%

Nc1ccccc1OCCOCCOc1ccccc1N
inactive: [1] -31.9% | [2] -2.65% | [3] -8.45% | [4] 45.4% | [5] 14.9% | [6] -10.5%

COc1ccc(/C=N/N2CN(C(C)C(=O)O)B(NC34CC5CC(CC(C5)C3)C4)N=C2N)cc1OC (stereo unspecified)
inactive: [1] -16.6% | [2] -14.2% | [3] 10.3% | [4] -25.2% | [5] 1.3% | [6] -6.4%

Cc1cc2c(=O)c3ccccc3oc2c(C(=O)O)c1C
inactive: [1] -6.75% | [2] -6.25% | [3] -50.6% | [4] 12% | [5] -1.9% | [6] -4.15%

CC1(C)CC(=O)C(N=Nc2ccccc2)=C(O)C1
inactive: [1] 0.7% | [2] 2.3% | [3] -2.55% | [4] -49.4% | [5] 24.2% | [6] -0.75%

CC1CNCC(C)N1C(=O)c1ccccc1 (stereo unspecified)
inactive: [1] 3.85% | [2] 5.15% | [3] -7.7% | [4] 3.25% | [5] 1.5% | [6] -39.5%

Cc1ccc(C)c(C(=O)c2ccccc2)c1C(=O)O
inactive: [1] -24.6% | [2] 7.8% | [3] 12.8% | [4] -29.9% | [5] 7.7% | [6] -4.15%

Cc1ccc2c(c1)C(C(C)C)CCC2(C)C (stereo unspecified)
inactive: [1] 5.3% | [2] -8.1% | [3] 2.95% | [4] 4.85% | [5] -0.6% | [6] 0.7%

Nc1ccc2ccc3ccccc3c2c1
inactive: [1] 50.8% | [2] 5.6% | [3] 43.4% | [4] 31.8% | [5] 27.5% | [6] 44.2%

O=S(=O)(/N=C1C=C/C(=N\S(=O)(=O)c2ccccc2)C2C/1C2(c1ccccc1)c1ccccc1)c1ccccc1 (stereo unspecified)
inactive: [1] 39.7% | [2] 17.6% | [3] 29.8% | [4] -30.6% | [5] 1.75% | [6] 13.7%

CC1(C)CC(=O)C2=C(C1)NC1=C(C2)C(=O)CC(C)(C)C1
inactive: [1] -15.4% | [2] -5.7% | [3] -22.4% | [4] 19.9% | [5] 7.6% | [6] 12.8%

O=C(NCCc1[nH]nc2c1C(=O)C=C(Nc1ccccc1)C2=O)OCc1ccccc1
inactive: [1] -29.7% | [2] -15.8% | [3] -32.4% | [4] -21.9% | [5] -29.1% | [6] -52.8%

N#Cc1cccc(Nc2ccccc2SSc2ccccc2Nc2cccc(C#N)c2)c1
inactive: [1] 13.1% | [2] 7.6% | [3] 17.5% | [4] -7.4% | [5] 3.95% | [6] 12.8%

CC(C)CCCC(C)C1CCC2C3C(=O)C=C4CC(OC(=O)CCC(C)C)CCC4(C)C3CCC12C (stereo unspecified)
inactive: [1] -0.05% | [2] 11.9% | [3] 25.3% | [4] 19.8% | [5] -0.55% | [6] 0.25%

COc1c(C)c(C)c(OC(C)=O)c(C)c1Br
inactive: [1] -10.2% | [2] -4.9% | [3] -1.95% | [4] -3.1% | [5] -2.1% | [6] -9.3%

CC(C)CNC(=O)c1ccccc1
inactive: [1] 0.45% | [2] 5.1% | [3] -1.6% | [4] -3.2% | [5] 0.5% | [6] -4.65%

CCCC(=O)c1c(NOC2OCC(OC(C)=O)C(OC(C)=O)C2OC(C)=O)nc(OC)n(C)c1=O (stereo unspecified)
inactive: [1] -24.7% | [2] 3.1% | [3] -40.1% | [4] 6.8% | [5] -15.9% | [6] -16.6%

O=c1[nH]c2nc3ccccc3c(=O)n2/c1=C/c1cccs1
inactive: [1] 28.9% | [2] 2.2% | [3] 4.4% | [4] 20.6% | [5] 14.3% | [6] -15.8%

O=Cc1ccc(F)cc1[N+](=O)[O-]
inactive: [1] 1.1% | [2] 3.65% | [3] -15.8% | [4] 1.1% | [5] -2.25% | [6] -17.2%
